{"source": "PubChem BioAssay", "key": {"[1]": {"test": "LFS_MB_P medulloblastoma growth inhibition, cell-based, chromothripsis tumors, cisplatin or BGB combos (AID 1671449);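 further: cells exposed for 96 hours; 0% = vehicle DMSO and 100% = killing by high DMSO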", "settings": "LFS_MB_P medulloblastoma cells"}, "[2]": {"test": "HDN33 neuroblastoma growth inhibition, cell-based, chromothripsis tumors, cisplatin or BGB combos (AID 1671450);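 further: cells exposed to compound for four days; 0% = vehicle DMSO and 100% = cell killing by high DMSO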", "settings": "HDN33 neuroblastoma cells, stronger effect = higher value"}, "[3]": {"test": "ICB984 medulloblastoma cell growth inhibition, synergistic combos for chromothripsis tumors, cisplatin or BGB combos (AID 1671451; call rule not given here;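 further: cells exposed for 96 hours before readout; 0% = vehicle DMSO and 100% = killing by high DMSO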)", "settings": "ICB984 medulloblastoma cells, drug combinations, stronger effect = higher value"}, "[4]": {"test": "LFS_MB_1R medulloblastoma cell growth inhibition, synergistic combos for chromothripsis tumors, cisplatin or BGB combos (AID 1671452);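 further: cells exposed for 96 hours before readout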", "settings": "LFS_MB_1R medulloblastoma cells, stronger effect = higher value"}, "[5]": {"test": "HTB85 osteosarcoma cell growth inhibition, synergistic combos for chromothripsis tumors, BGB or cisplatin IC20 combos (AID 1671453);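 further: cells exposed for 96 hours before readout; 0% = vehicle DMSO and 100% = high DMSO killing control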", "settings": "HTB85 osteosarcoma cells, drug combinations, stronger effect = higher value"}, "[6]": {"test": "CRL2098 osteosarcoma cell growth inhibition, synergistic combos for chromothripsis tumors, BGB or cisplatin IC20 combos (AID 1671454);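 further: cells exposed for 96 h before readout; 0% = vehicle DMSO and 100% = killing by high DMSO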", "settings": "CRL2098 osteosarcoma cells, drug combinations, stronger effect = higher value"}, "[7]": {"test": "HD-MB03 medulloblastoma cell growth inhibition, synergistic combos for chromothripsis tumors, BGB or cisplatin IC20 combos (AID 1671455; in the data active means inhibition above about 83%;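 further: 0% = vehicle DMSO and 100% = high DMSO as cytotoxic control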)", "settings": "HD-MB03 medulloblastoma cells, stronger effect = higher value"}, "[8]": {"test": "UWB1.289 ovarian carcinoma cell growth inhibition, synergistic combos for chromothripsis tumors, BGB or cisplatin combos (AID 1671456);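 further: cells exposed to compound for four days; 0% = vehicle DMSO and 100% = killing by high DMSO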", "settings": "UWB1.289 ovarian carcinoma cells, stronger effect = higher value"}, "[9]": {"test": "LFS_MB_2R medulloblastoma cell growth inhibition, synergistic combos for chromothripsis tumors, cisplatin combos (AID 1671457);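 further: cells exposed to compound for four days before readout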", "settings": "LFS_MB_2R medulloblastoma cells, stronger effect = higher value"}, "[10]": {"test": "MDA-MB-436 breast carcinoma cell growth inhibition, synergistic combos for chromothripsis tumors, BGB or cisplatin combos (AID 1671458; call rule not given here;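 further: cells exposed for 96 hours; 0% = vehicle DMSO and 100% = killing by high DMSO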)", "settings": "MDA-MB-436 breast carcinoma growth inhibition, drug combinations, stronger effect = higher value"}, "[11]": {"test": "UWB1.289_BRCA1 ovarian cancer growth, cell-based, BGB or cisplatin combinations (AID 1671459)", "settings": "UWB1.289 BRCA1 ovarian carcinoma, drug combinations, stronger effect = higher value"}, "[12]": {"test": "human astrocyte viability loss, single and combined drugs, cytotoxicity control for chromothriptic childhood tumor combination screen, cell-based, BGB or cisplatin IC20 combos (AID 1671460);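 further: cells exposed to compounds for 96 hours before viability readout; 0% = vehicle and 100% = killing control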", "settings": "Human astrocytes, drug combinations, stronger effect = higher value"}, "[13]": {"test": "growth inhibition of BT084 medulloblastoma cells, cell-based, ICGC_MB145, cisplatin and BGB IC40 combos (AID 1671461);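 further: cells exposed to drugs for 96 hours; 0% = vehicle DMSO and 100% = high DMSO full killing control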", "settings": "drug combinations, stronger effect = higher value"}, "[14]": {"test": "growth inhibition of RCMB18 medulloblastoma cells, cell-based, cisplatin and BGB IC40 combos (AID 1671462);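 further: cells exposed to compound for four days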", "settings": "stronger effect = higher value"}, "[15]": {"test": "growth inhibition of CRL1545 osteosarcoma cells, cell-based, cisplatin and BGB IC20 combos (AID 1671464);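 further: cells exposed to compound for 96 hours before readout; 0% = vehicle DMSO and 100% = high DMSO killing control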", "settings": "stronger effect = higher value"}, "[16]": {"settings": "measured here: combination with BGB IC40, at 0.05 µM"}, "[17]": {"settings": "measured here: with BGB IC20 combination, at 0.5 µM"}, "[18]": {"settings": "measured here: with cisplatin IC20 combination, at 0.5 µM"}, "[19]": {"settings": "measured here: combination with cisplatin, at 0.5 µM"}, "[20]": {"settings": "measured here: combination with cisplatin, at 5 µM"}}, "note": "“And” between values parts separate entries of the source, which are not always exact repeats. Equal entries are not always repeated. The source made the active and inactive calls. Unless noted, no stated cut-off is given here; in the data, active means inhibition above about 80%; inactive means the rest.", "data": [{"smiles": "CN(C)CCNC(=O)c1cccn2c(=O)c3cc4ccccc4cc3nc12", "values": [{"measurement": "inhibition", "setting": "[1]; at 0.5 µM, stronger effect = higher value", "value": "-18% (inactive) and -22.8% (inactive)"}, {"measurement": "inhibition", "setting": "[1]; measured here: combination with BGB IC20, at 0.005 µM", "value": "-22.4% and -7.9%"}, {"measurement": "inhibition", "setting": "[1]; measured here: combination with BGB IC40, at 0.005 µM", "value": "-33.3% and -28%"}, {"measurement": "inhibition", "setting": "[1]; [16]", "value": "-30.9% and 0.948%"}, {"measurement": "inhibition", "setting": "[1]; measured here: combination with cisplatin, at 0.5 µM, stronger effect = higher value", "value": "-27.4% and -25.4%"}, {"measurement": "inhibition", "setting": "[1]; measured here: combination with cisplatin, at 5 µM, stronger effect = higher value", "value": "25.9% and 73.9%"}, {"measurement": "inhibition", "setting": "[2]; BGB combo, at 5 µM", "value": "58.1% and 71.8%"}, {"measurement": "inhibition", "setting": "[2]; at 0.5 µM", "value": "4.02% (inactive) and 16.5% (inactive)"}, {"measurement": "inhibition", "setting": "[2]; cisplatin combo, at 5 µM", "value": "63.6% and 83.1%"}, {"measurement": "inhibition", "setting": "[2]; [17]", "value": "-3.52% and 15.5%"}, {"measurement": "inhibition", "setting": "[2]; [18]", "value": "5.98% and 5.66%"}, {"measurement": "inhibition", "setting": "[2]; single agent, at 5 µM", "value": "67.9% and 86.2%"}, {"measurement": "inhibition", "setting": "[3]; BGB IC20 combo, at 0.005 µM", "value": "-2.65% and -7.73%"}, {"measurement": "inhibition", "setting": "[3]; BGB IC40 combo, at 0.005 µM", "value": "-19% and -46.8%"}, {"measurement": "inhibition", "setting": "[3]; BGB IC40 combo, at 0.05 µM", "value": "29.2% and 25.5%"}, {"measurement": "inhibition", "setting": "[3]; at 0.5 µM", "value": "-22.7% (inactive) and -19.3% (inactive)"}, {"measurement": "inhibition", "setting": "[3]; cisplatin combo, at 0.05 µM", "value": "25.8% and 22.5%"}, {"measurement": "inhibition", "setting": "[3]; cisplatin combo, at 0.5 µM", "value": "-35.6% and -11.2%"}, {"measurement": "inhibition", "setting": "[3]; cisplatin combo, at 5 µM", "value": "-26.2% and -47.1%"}, {"measurement": "inhibition", "setting": "[3]; measured here: 5 uM single agent, at 5 µM", "value": "-15.3% and -26.1%"}, {"measurement": "inhibition", "setting": "[4]; at 0.5 µM", "value": "-22.6% (inactive) and -0.28% (inactive)"}, {"measurement": "inhibition", "setting": "[4]; [16]", "value": "-22.9% and -35.5%"}, {"measurement": "inhibition", "setting": "[4]; [19]", "value": "-29.9% and 26.6%"}, {"measurement": "inhibition", "setting": "[4]; [20]", "value": "66.5% and 90.2%"}, {"measurement": "inhibition", "setting": "[5]; at 0.5 µM", "value": "-6.94% (inactive) and -9.64% (inactive)"}, {"measurement": "inhibition", "setting": "[5]; measured here: with BGB IC20, at 0.5 µM", "value": "10% and -19.8%"}, {"measurement": "inhibition", "setting": "[5]; measured here: with BGB IC20, at 5 µM", "value": "24.9% and 50.6%"}, {"measurement": "inhibition", "setting": "[5]; measured here: with cisplatin IC20, at 0.5 µM", "value": "-22.5% and -20.8%"}, {"measurement": "inhibition", "setting": "[5]; measured here: with cisplatin IC20, at 5 µM", "value": "24% and 36.1%"}, {"measurement": "inhibition", "setting": "[5]; single agent, at 5 µM", "value": "45.2% and 66.6%"}, {"measurement": "inhibition", "setting": "[6]; at 0.5 µM", "value": "2.28% (inactive) and -30.7% (inactive)"}, {"measurement": "inhibition", "setting": "[6]; measured here: combination with BGB at IC20, at 0.5 µM", "value": "-26.7% and 2.29%"}, {"measurement": "inhibition", "setting": "[6]; measured here: combination with cisplatin at IC20, at 0.5 µM", "value": "7.69% and -23.9%"}, {"measurement": "inhibition", "setting": "[7]; at 0.5 µM", "value": "0.57% (inactive) and 18.1% (inactive)"}, {"measurement": "inhibition", "setting": "[7]; measured here: combo with BGB at IC20, at 0.5 µM", "value": "5% and 20.5%"}, {"measurement": "inhibition", "setting": "[7]; measured here: combo with cisplatin at IC20, at 0.5 µM", "value": "-3.84% and 18.8%"}, {"measurement": "inhibition", "setting": "[8]; at 0.5 µM", "value": "10.9% (inactive) and 15.8% (inactive)"}, {"measurement": "inhibition", "setting": "[8]; measured here: inhibition with BGB combination, at 0.05 µM", "value": "-15.6% and -22%"}, {"measurement": "inhibition", "setting": "[8]; measured here: inhibition with cisplatin combination, at 0.05 µM", "value": "-3.25% and -14.4%"}, {"measurement": "inhibition", "setting": "[9]; at 0.5 µM", "value": "-28.9% (inactive) and -23.7% (inactive)"}, {"measurement": "inhibition", "setting": "[9]; [19]", "value": "-34.7% and -23.8%"}, {"measurement": "inhibition", "setting": "[9]; [20]", "value": "-8.3% and 23.4%"}, {"measurement": "inhibition", "setting": "[10]; at 0.5 µM", "value": "-19.8% (inactive) and -0.82% (inactive)"}, {"measurement": "inhibition", "setting": "[10]; measured here: BGB combination, at 0.5 µM", "value": "-29.6% and -21.4%"}, {"measurement": "inhibition", "setting": "[10]; measured here: BGB combination, at 5 µM", "value": "5.41% and 28.4%"}, {"measurement": "inhibition", "setting": "[10]; measured here: cisplatin combination, at 0.5 µM", "value": "-39.6% and -3.6%"}, {"measurement": "inhibition", "setting": "[10]; measured here: cisplatin combination, at 5 µM", "value": "-6.72% and 54.3%"}, {"measurement": "inhibition", "setting": "[11]; BGB combination, concentration series, at 5 µM", "value": "35.7% and 58.1%"}, {"measurement": "inhibition", "setting": "[11]; at 0.5 µM", "value": "9.64% (inactive) and 20.1% (inactive)"}, {"measurement": "inhibition", "setting": "[11]; cisplatin combination, concentration series, at 5 µM", "value": "60% and 77.2%"}, {"measurement": "inhibition", "setting": "[12]; at 0.5 µM", "value": "16.8% (inactive) and 32.4% (inactive)"}, {"measurement": "inhibition", "setting": "[12]; measured here: combo with BGB IC20, at 0.5 µM", "value": "18.7% and 31.3%"}, {"measurement": "inhibition", "setting": "[12]; measured here: combo with cisplatin IC20, at 0.5 µM", "value": "0.257% and 17.6%"}, {"measurement": "inhibition", "setting": "[13]; at 0.5 µM", "value": "-10% (inactive) and -13.6% (inactive)"}, {"measurement": "inhibition", "setting": "[13]; cisplatin combination, at 0.5 µM", "value": "-8.31% and -7.28%"}, {"measurement": "inhibition", "setting": "[13]; cisplatin combination, at 5 µM", "value": "-110% and 45.2%"}, {"measurement": "inhibition", "setting": "[13]; measured here: BGB IC40 combination 0.05 uM, at 0.05 µM", "value": "-36.7% and -32.1%"}, {"measurement": "inhibition", "setting": "[13]; single agent, at 5 µM", "value": "-53.7% and -33.8%"}, {"measurement": "inhibition", "setting": "[14]; at 0.5 µM", "value": "-4.43% (inactive) and -8.03% (inactive)"}, {"measurement": "inhibition", "setting": "[14]; cisplatin combo, at 5 µM", "value": "24.5% and 56.4%"}, {"measurement": "inhibition", "setting": "[14]; measured here: BGB IC40 combination, at 0.05 µM", "value": "-9.99% and -6.24%"}, {"measurement": "inhibition", "setting": "[14]; [19]", "value": "-30.6% and 30.2%"}, {"measurement": "inhibition", "setting": "[14]; single agent, at 5 µM", "value": "-2.75% and -32%"}, {"measurement": "inhibition", "setting": "[15]; at 0.5 µM", "value": "6.65% (inactive) and -6.99% (inactive)"}, {"measurement": "inhibition", "setting": "[15]; [17]", "value": "19.7% and -21.2%"}, {"measurement": "inhibition", "setting": "[15]; [18]", "value": "-1.47% and 0.101%"}, {"measurement": "inhibition", "setting": "[15]; single agent, at 0.05 µM", "value": "-9.51% and -11.2%"}, {"measurement": "inhibition", "setting": "[15]; single agent, at 5 µM", "value": "37.2% and 93.5%"}]}]}
